# Bioassay records from PubChem BioAssay.
# ssDAF12 agonist: S. stercoralis DAF-12 nuclear receptor activators, primary screen, cell-based, luminescence, HEK293, GRIP1 co-expression, lit1-tk-luc; Nuclear hormone receptor DAF-12 (Strongyloides stercoralis); HEK293 ssDAF-12/GRIP1 lit1-tk-luc reporter; % of 3 µM dafachronic acid response; activation, % at 6.8 µM; 1% of 370,000 active; AID 652126, 2013;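 active means activation above the mean over all tested compounds plus 3 SD, cut at about 0.9% in these data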;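 further: 0% = DMSO-only wells and 100% = 3 µM delta7-dafachronic acid wells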
# hcDAF-12 act: H. contortus DAF-12 nuclear receptor activators, primary screen, cell-based, luminescence, HEK293, lit1-tk-luc reporter. HEK293 hcDAF-12 lit1-tk-luc reporter; 0% DMSO, 100% Δ7-dafachronic acid. activation, % at 6.8 µM. 1.4% of 370,000 active. AID 652067, 2013;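 active means activation above the mean of all tested compounds plus 3 SD, cut at about 5.5% in these data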;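 further: 100% = response to 3 µM Δ7-dafachronic acid high control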
# DAX1 inh-1: DAX1 (NR0B1) inhibitors, primary screen, cell-based, HEK293, Gal4-DAX1, luciferase luminescence; HEK293 Gal4-DAX1 luciferase reporter; inhibition, % at 6.75 µM; 0.99% of 340,000 active; AID 504766, 2011;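 active means inhibition above the mean over all tested compounds plus 3 SD, cut at about 4.2% in these data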;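 further: 0% = DAX1-transfected cells with DMSO and 100% = empty-vector control cells with DMSO; inhibition shows as a rise in luminescence from relieved DAX1 repression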
# Target sequence (P51843 207-470 limits assumed): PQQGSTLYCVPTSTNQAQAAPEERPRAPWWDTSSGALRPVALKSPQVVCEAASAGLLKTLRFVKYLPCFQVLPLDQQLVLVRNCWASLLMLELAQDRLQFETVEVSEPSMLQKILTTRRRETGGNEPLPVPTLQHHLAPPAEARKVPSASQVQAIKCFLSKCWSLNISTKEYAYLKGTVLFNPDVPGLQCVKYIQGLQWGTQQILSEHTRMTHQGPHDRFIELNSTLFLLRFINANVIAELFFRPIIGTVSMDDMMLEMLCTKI
# DAX1 inh-2: DAX1 (NR0B1) inhibitors on StAR promoter, primary screen, cell-based, luminescence, SF-1 (NR5A1), full-length DAX-1 | 1.1% of 370,000 active | HEK293T StAR-luciferase reporter, SF-1/DAX-1 repression relief | inhibition, % at 6.8 µM;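 active means inhibition above the mean over all tested compounds plus 3 SD, cut at about 3.6% in these data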;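 further: 0% = DAX-1 cells with DMSO and 100% = cells lacking DAX-1 with DMSO; higher inhibition means more luminescence from relief of DAX-1 repression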
# hgDAF-12 ag: H. glycines DAF-12 receptor agonists, primary screen, cell-based, luminescence, HEK293, GAL4 fusion, UAS-luciferase | Nuclear hormone receptor DAF-12 (Heterodera glycines), GAL4 fusion | HEK293 GAL4-hgDAF12 UAS-luciferase reporter, agonist luminescence; normalized to butyrate control | activation, % at 6.8 µM | 1.8% of 370,000 active | AID 687014, 2013;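 active means activation above a cutoff set at the mean of all screened compounds plus 3 SD, cut at about 10% in these data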;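 further: 0% = DMSO wells and 100% = sodium butyrate wells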
# SMARCA2 act: SMARCA2 (BRM) function activators, primary screen, cell-based, luminescence, high throughput; MG213 cells, MMTV-luciferase reporter, dexamethasone, overnight; activation, % at 9.1 µM; 1% of 370,000 active; in the data active means activation above about 7.8%;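 further: 0% = vehicle wells and 100% = reference activator wells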
# * hit, by the source's call; nt = not tested or not shown. Shown are actives, neighbours in structure and some others; about 4.8% of the full set was active somewhere.
SMILES,ssDAF12 agonist,hcDAF-12 act,DAX1 inh-1,DAX1 inh-2,hgDAF-12 ag,SMARCA2 act
O=C(O)c1nn(Cc2csc(-c3ccccc3)n2)c(=O)c2ccccc12,0,-1,1,0,0,3
O=C(NCCc1c[nH]c2ccccc12)/C(=C/c1cccnc1)NC(=O)c1ccco1,0,0,4.5*,-1,-2,-2
Cc1cccc(-n2c(C)cc(C=C(C#N)C#N)c2C)c1,-1,-1,0,0,0,1
CN(Cc1ccc(OC(F)F)cc1)Cc1nc2c(Br)cc(Br)cc2c(=O)[nH]1,-1,0,0,0,-2,3
CCN(C(=O)CCc1nc(-c2ccc(OC)cc2)no1)c1cc(OC)ccc1OC,-1,-2,-1,-1,-5,-2
COc1cc(/C=C2\SC(=Nc3ccccc3OC)NC2=O)ccc1O,-2,-2,0,-1,0,2
CCOC(=O)C1=C(C)NC(C)=C(C(=O)OCC)C1/C=C/c1ccccc1OC,-2,-2,6.4*,-1,-2,-3
CC(=O)c1ccc(NC(=S)NCc2cccnc2)cc1,-2,-1,6.1*,-2,-2,0
CC1CCN(CCCCOc2ccc(Cl)cc2)CC1,nt,nt,1,nt,nt,nt
O=C(NCc1ccccc1Cl)C1CCCN(c2ncccn2)C1 (centres undefined),-2,-2,nt,-1,2,-1
CCOC(=O)c1ccc(N/C=C/C(=O)c2ccccc2)cc1,-1,1,2,1,12*,1
O=C(Cn1nnc2ccccc2c1=O)N[C@@H](Cc1c[nH]c2ccccc12)C(=O)O,1.0*,3,2,1,-1,-2
CCCCOc1ccc2c(c1)C(=O)c1cc(O)ccc1-2,-1,1,1,2,11*,5
Cc1noc(NS(=O)(=O)c2ccc(N/C=C\C(=O)c3cccc4ccccc34)cc2)c1C,0,1,6.6*,2,1,0
Cc1cccc(NC(=O)c2ccc(NCCc3ccccc3)c([N+](=O)[O-])c2)c1,-1,0,3,0,2,-3
O=C(c1cc(-c2ccncc2)nc2ccc(Cl)cc12)N1CCN(Cc2ccc3c(c2)OCO3)CC1,-1,2,-1,0,-4,0
CC(C)NC(=O)CSc1nc(-c2ccccc2)cs1,-1,1,4.7*,3,11*,3
C/C(=N\O)C(C)(C)Nc1cccc(F)c1,-1,0,5.2*,1,0,-5
COc1ccc(NC(=O)COc2ccc(C)cc2)c([N+](=O)[O-])c1,-1,0,nt,0,3,5
CCCC(=O)N1CCC1(C)C(=O)Nc1ccc(C)cc1 (centres undefined),-1,0,nt,1,1,0
COc1ccc(Cc2nc3ccc(C(=O)N4CCCC4)cc3o2)cc1OC,-1,-1,-1,-1,-1,-2
CCOC(=O)CSc1nnc(CSc2nc(C)cc(C)n2)n1Cc1ccco1,-1,-1,1,-1,0,-2
COc1ccc(C(=O)c2sc(Nc3ccccc3)nc2N)cc1,-2,-4,2,-1,-1,6
CC(=O)c1ccc(N2CCCCCC2)c(F)c1,-1,-2,-1,0,2,1
COc1ccccc1C1c2[nH]c3ccccc3c2CCN1Cc1cnc(C)s1 (centres undefined),1,4,0,0,-1,1
SMILES,ssDAF12 agonist,hcDAF-12 act,DAX1 inh-1,DAX1 inh-2,hgDAF-12 ag,SMARCA2 act
Cc1cc(NC(=O)CSc2ccc(-c3nc4cc(C)c(C)cc4[nH]3)cn2)no1,nt,nt,2,nt,nt,nt
CN1C(=O)/C(=C/c2ccc(OCc3cccc(F)c3)cc2)NC1=S,1.4*,-1,0,0,-1,-2
O=C(Nc1ccccc1C(=O)NC(Cc1c[nH]c2ccccc12)C(=O)O)c1ccco1 (centres undefined),1.4*,2,1,0,4,-1
CCOC(=O)c1sc(NC(=O)CSc2nnc(C(C)C)n2C)nc1C,0,0,0,-1,-1,-2
Cc1cc[n+](C2=C([O-])c3ccccc3C(=O)/C2=N\S(=O)(=O)c2cccs2)cc1C,0,3,4.5*,-1,-3,1
O=C(N/N=C/c1c[nH]c2ccc(Br)cc12)c1ccccn1,0,3,4,2,16*,4
Cc1csc(SCC(=O)NC(=O)c2ccccc2)n1,-1,-1,1,2,-1,-3
CCC(=O)Nc1cccc(-c2cn3cccc(C)c3n2)c1,-1,1,nt,0,-1,0
Clc1ccc(Nc2nc(-c3ccncc3)cs2)cc1,1,1,0,1,7,3
Nc1ccc(Oc2cc(N)cc(Oc3ccccc3)c2)cc1,-1,4,4.6*,1,5,3
Cc1cccnc1NS(=O)(=O)c1cccc([N+](=O)[O-])c1,-1,-2,0,0,-1,1
O=C(Nc1nnc(-c2ccc3c(c2)OCCO3)o1)c1ccc(Cc2ccccc2)cc1,-1,5,2,0,3,-1
CCOC(=O)c1sc(Nc2nc(C)cc(C)n2)nc1C,-2,-1,1,0,1,-2
COc1ccccc1OCC(=O)Nc1ccccn1,0,5,2,3,13*,7
O=C(N/N=C/c1ccco1)c1cc(C2CC2)[nH]n1,-1,1,4.6*,0,5,5
C[C@H](CO)N1C[C@H](C)[C@@H](CN(C)Cc2ccccc2)OCc2cnnn2CCCC1=O,-1,0,4,1,0,-4
O=C(O)c1cc(-c2ccc3c(c2)OCO3)nc2ccc(Cl)cc12,1,5.8*,0,1,1,6
CCN(C(=O)CN1C(=O)NC(c2ccccc2)(c2ccccc2)C1=O)c1ccccc1,-1,0,1,-1,0,-2
COC(=O)c1sccc1NC(=S)NCc1ccc(Cl)cc1,-2,-2,1,0,0,-1
